Screening results (PubChem BioAssay)
Shown are actives, neighbours in structure and some others; about 2% of the full set was active somewhere.
ABCB6 inh 2: human ABCB6 transporter inhibition; Q9NP58; fluorescence ratio to DMSO, % at 10 µM; hit rate 0.19% among 360,000; K562-ABCB6 porphyrin accumulation, flow cytometry, 1 h; stronger effect = lower value;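 active means fluorescence ratio to DMSO below 75%, the collection mean minus 3 SD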;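 further: signal is porphyrin accumulated inside mitochondria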
Exocytosis inh: blocks lytic granule exocytosis; TALL-104 LAMP-1 surface exposure, flow cytometry; cells stimulated with thapsigargin and PMA; hit rate 0.66% among 360,000; inhibition, % at 10 µM;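 active means inhibition above about 55%, limit read from the data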
Rev-erbA mod: modulates human Rev-erb alpha binding to DNA; AID 1259318; Rev-erbα–FITC-DNA binding, fluorescence polarization, 90 min; hit rate 0.79% among 370,000; activity, % at 10 µM;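 active means activity above about 14%, limit read from the data; passing the limit was not always enough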
Target sequence (P20393 whole entry, looked up): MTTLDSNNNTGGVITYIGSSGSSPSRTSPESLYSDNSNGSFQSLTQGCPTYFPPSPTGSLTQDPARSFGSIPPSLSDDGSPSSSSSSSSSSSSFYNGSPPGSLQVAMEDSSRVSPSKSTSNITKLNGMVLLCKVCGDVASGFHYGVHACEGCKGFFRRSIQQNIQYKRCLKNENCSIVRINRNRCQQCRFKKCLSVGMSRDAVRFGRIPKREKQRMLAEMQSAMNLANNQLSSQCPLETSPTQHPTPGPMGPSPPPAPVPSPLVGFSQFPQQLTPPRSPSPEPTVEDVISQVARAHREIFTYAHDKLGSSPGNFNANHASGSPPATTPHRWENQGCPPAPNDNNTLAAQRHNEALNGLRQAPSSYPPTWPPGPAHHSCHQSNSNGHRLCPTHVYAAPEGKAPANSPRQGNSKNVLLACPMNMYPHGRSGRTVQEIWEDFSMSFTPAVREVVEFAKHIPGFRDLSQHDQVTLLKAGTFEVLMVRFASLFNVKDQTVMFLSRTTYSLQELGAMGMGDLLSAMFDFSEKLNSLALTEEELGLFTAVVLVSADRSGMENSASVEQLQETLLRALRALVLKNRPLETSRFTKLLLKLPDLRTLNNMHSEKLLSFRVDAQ
PG9 binder: binds the HIV-1 gp120 antibody PG9; TR-FRET gp120-PG9 antibody binding; hit rate 0.43% among 360,000; inhibition, % at 6.7 µM; AID 624416; in the data active means inhibition above about 8.5%
VLA-4 inh: inhibition in a human VLA-4 binding assay. VLA-4 expressing cells, ligand binding flow cytometry. inhibition, % (about 7 µM as worked out from the volumes in the protocol). hit rate 0.2% among 330,000. AID 2557; in the data active means inhibition above about 50%
Rev-erbA confirm: Rev-erb alpha (human) modulation, hit confirmation; shares compounds with Rev-erbA mod; Rev-erb alpha FITC-DNA binding, fluorescence polarization, 90 min; activation, % at 25 µM; hit rate 61% among 3,000; AID 1259319;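 active means activation at or above a set limit, or at least 3 SD above the negative control mean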
RORg counter: RORgamma DNA-binding activity, dose-response counter-screen; shares compounds with Rev-erbA mod; purified RORgamma protein-FITC-DNA binding, fluorescence polarization; IC50, µM; hit rate 8% among 910; AID 1259320;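 active means Compounds whose fitted half-maximal concentration for disrupting protein-DNA binding is below 10 micromolar; the record names Rev-erb in its text, so the target is in doubt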
Large screens that a line does not name were inactive (follow-up assays come after a bar, where shown).

O=C(CSc1nnc(-c2ccccc2)n1-c1ccccc1)NN=Cc1ccc(-c2ccccc2)cc1	none (no result: ABCB6 inh 2, Exocytosis inh, PG9 binder, VLA-4 inh)
Cc1nnc2c3ccccc3c(-c3ccccc3)nn12	none
Cc1ccc(OCCNC(=O)CCc2nc3sc4c(c3c(=O)[nH]2)CCCC4)cc1	Rev-erbA mod 20 | Rev-erbA confirm inactive
C[C@H]1[C@@H](OC(=O)NCc2ccccc2)CC[C@@]23CCCN2C(=O)CCC[C@@H]13	none (no result: ABCB6 inh 2, Exocytosis inh, PG9 binder, VLA-4 inh)
Cc1ccc(OCC(=O)NNC(=O)C2CCN(c3nc(C)cc(C)n3)CC2)cc1	Rev-erbA mod 22.8 | Rev-erbA confirm inactive
CC(=O)[C@@H]1[C@@H]2C(=O)N(Cc3ccccc3)C(=O)[C@@H]2C2c3ccccc3C=CN21 (some centres not stated)	Rev-erbA mod 25.9 | Rev-erbA confirm 27.5
COc1ccc(N2CCN(c3ccc(NC(=O)C4CCCCC4)cc3C#N)CC2)cc1	Rev-erbA mod 30 | Rev-erbA confirm inactive
O=C(CSc1nnc(-c2cccs2)o1)c1ccc(F)cc1	none (no result: ABCB6 inh 2, Exocytosis inh, PG9 binder, VLA-4 inh)
Cc1cccn2c(=O)c3cc(C(=O)NCC4CCCO4)c(=N)n(CCc4ccccc4)c3nc12 (configuration not stated)	none
COC(=O)COc1ccc2cc(-c3ccc(OC)cc3)c(=O)oc2c1	Rev-erbA mod 25 | Rev-erbA confirm inactive
N#Cc1ccccc1Sc1ccccc1C(=O)OCC(=O)NC12CC3CC(CC(C3)C1)C2	none
N#Cc1c(-c2cccc(F)c2)cc(-c2ccccc2)nc1Br	Rev-erbA mod 58.3, PG9 binder 9.1 | Rev-erbA confirm 25.3
COc1ccc(-c2oc3ccccc3c(=O)c2OC(=O)c2ccc(C)cc2)cc1	Rev-erbA mod 22 | Rev-erbA confirm 36 | RORg counter inactive
Cc1nc(N2CCN(S(=O)(=O)c3ccccc3)CC2)c2cc(-c3ccccc3)sc2n1	Rev-erbA mod 44 | Rev-erbA confirm 28
CCn1c(SCC(=O)NN=Cc2cccc(OCc3ccccc3)c2)nnc1-c1ccc(OC)c(OC)c1	none (no result: ABCB6 inh 2, Exocytosis inh, PG9 binder, VLA-4 inh)
O=S(=O)(CS(=O)(=O)c1ccccc1Br)c1ccccc1Br	none (no result: ABCB6 inh 2, Exocytosis inh, VLA-4 inh)
O=C(OC12CCCN(C1)/C(=C/c1ccccc1)C2)c1ccc(Cl)cc1 (configuration not stated)	none (no result: ABCB6 inh 2, Exocytosis inh, PG9 binder, VLA-4 inh)
O=C(CC1CCCC1)N[C@@H](Cc1cccnc1)C(=O)N1CCC[C@H]1C(=O)NCCc1ccccc1Cl	none (no result: ABCB6 inh 2, Exocytosis inh, VLA-4 inh)
Nc1c(Cl)cc(-c2csc(N3CCCC3c3nc4cc(Cl)c(Cl)cc4n3CCCO)n2)cc1Cl (configuration not stated)	none
C[C@@H]1ON(C)[C@H]2C[C@H]3c4cc(-c5ccccc5)ccc4CCN3C[C@@H]12	none (no result: ABCB6 inh 2, Exocytosis inh, VLA-4 inh)
COc1ccc(N(Cc2cc3cccc(C)c3[nH]c2=O)S(=O)(=O)c2ccc(Cl)cc2)cc1	Rev-erbA mod 21 | Rev-erbA confirm inactive
COc1cccc(/C=C2\CC3(OC(=O)C(C)(C)C)CCCN2C3)c1 (configuration not stated)	none (no result: ABCB6 inh 2, Exocytosis inh, PG9 binder, VLA-4 inh)
COc1ccc(-c2cc(=O)oc3c(C)c(OCC(=O)Nc4cccnc4)ccc23)cc1	Rev-erbA mod 28 | Rev-erbA confirm inactive
COc1ccc(N2CCN(C(=O)c3ccc(Cn4c(=S)[nH]c5ccc(N6CCOCC6)cc5c4=O)cc3)CC2)cc1	Rev-erbA mod 42 | Rev-erbA confirm inactive
COc1cc(C2C(C(C)=O)=C(O)C(=O)N2CCN(C)C)ccc1O (configuration not stated)	none
CC(C)N1C(=O)S/C(=C\c2ccc(-c3ccc(Cl)c(C(=O)O)c3)o2)C1=O	none
COc1ccc(C(=O)Nc2nnc(-c3ccc(F)cc3)s2)c(OC)c1	Rev-erbA mod 24.7 (no result: VLA-4 inh) | Rev-erbA confirm inactive
Nc1ncc2c(n1)-c1cc(Cl)ccc1SC2	Rev-erbA mod 34 | Rev-erbA confirm inactive
CCOc1ccc(-n2c(SCc3ccc(C#N)cc3)nnc2-c2ccco2)cc1	none (no result: ABCB6 inh 2, Exocytosis inh, PG9 binder, VLA-4 inh)
COC(=O)c1ccccc1NC(=O)c1cn(-c2ccc(C)c(C)c2)c(=O)c2ccccc12	Rev-erbA mod 42 | Rev-erbA confirm 48 | RORg counter inactive
Cn1c2ccccc2c(=O)c2c(=O)n(C3CCCCCC3)c(C3CCCCC3)nc21	Exocytosis inh inconclusive, Rev-erbA mod 161 (no result: VLA-4 inh) | Rev-erbA confirm 79
COc1ccc(-n2nc(C(=O)NCC(=O)N3CCN(c4cccc(Cl)c4)CC3)c3ccccc3c2=O)c(OC)c1	Rev-erbA mod 31 | Rev-erbA confirm inactive
CCOC(=O)c1sc(=NC(=O)c2cccc(C)c2)n(C)c1C	none
O=C(N=c1ccn(-c2nc3ccccc3nc2NS(=O)(=O)c2ccc(Cl)cc2)cc1)c1cccs1	Rev-erbA mod 91 | Rev-erbA confirm 33 | RORg counter inactive
CC1NC(=O)c2cc3ccccc3cc2-n2c1nc1cc(Cl)ccc1c2=O (configuration not stated)	Rev-erbA mod 16 (no result: VLA-4 inh) | Rev-erbA confirm inactive
O=C(C1=C(O)C(=O)N(CCc2ccccc2)C1c1cccnc1)c1ccco1 (configuration not stated)	none
COC(=O)[C@@]12CCCCC3=C1N(CCC3)C(=O)[C@H]2CC(=O)N1CCC(c2ccccc2)CC1	none (no result: ABCB6 inh 2, Exocytosis inh, PG9 binder, VLA-4 inh)
O=C(CSc1nnc2scc(-c3ccccc3)n12)Nc1nsc(-c2ccc(Cl)cc2)n1	Rev-erbA mod 31 | Rev-erbA confirm inactive
O=C(Oc1c(-c2ccccc2)oc2ccccc2c1=O)c1ccccc1	none
COc1ccc(C2=NN(C(=O)CSc3nc(=O)n4cccc(C)c4n3)C(c3ccc(C)cc3)C2)cc1 (configuration not stated)	Rev-erbA mod 39.3 | Rev-erbA confirm inactive
CCn1c(SCc2nc3ccccc3nc2C)nnc1-c1cccs1	none
Cc1nnc2c(NCCC(C)C)nc3ccccc3n12	Rev-erbA mod 23 | Rev-erbA confirm inactive
O=C(CSc1nc2ccsc2c(=O)n1NC(=O)c1ccccc1)NCc1ccco1	none
O=C(Nc1ccc(CN2CCCCC2)cc1)Nc1ccccc1Cl	none
CCOC(=O)c1sc(=NC(=O)c2ccc(S(=O)(=O)N(C)c3ccccc3)cc2)n(C)c1C	Rev-erbA mod 37 | Rev-erbA confirm 29
O=c1c2cc3cc(Cl)ccc3nc2ncn1Cc1ccc(Oc2ccccc2)cc1	none (no result: ABCB6 inh 2, Exocytosis inh, PG9 binder, VLA-4 inh)
CCc1c(C)nc(N)c(C#N)c1-c1ccccc1	none
C=CCSc1nc(N)c(C#N)c(-c2ccccc2)c1C#N	Rev-erbA mod 50 | Rev-erbA confirm 32 | RORg counter inactive
CCOC(=O)C(=Cc1ccc(Br)cc1)C(=O)OCC	none
COc1ccc(-c2cc3ccc(OCC(C)=O)cc3oc2=O)cc1OC	Rev-erbA mod 19 | Rev-erbA confirm inactive
